PubChem BioAssay (EPA / NIEHS)
Inconclusive results are not listed. The source made the active and inactive calls. How the source made its calls, unless noted: active means hit-call score of the fitted dose curve at least 0.9, where 1 is the maximum; inconclusive means response in the unintended direction; inactive means score below 0.9.

Key:
[1] = ATG_TCF_b_cat_CIS: Attagene CIS-FACTORIAL HepG2 Assay for human T-Cell-Factor with beta-catenin (TCF/b-cat) (AID 2282965; active means hit-call score of the fitted dose curve at least 0.9, where 1 is the maximum; inactive means score below 0.9); conditions: HepG2 TCF/beta-catenin cis-reporter transcription, actives raise or lower the signal
Outline: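 HepG2 cells transiently transfected with cis-promoter-driven multiplexed reporter units; reporter mRNA measured 24 h after dosing by RT-PCR, FAM labelling, HpaI digestion and capillary electrophoresis. Bidirectional fitting relative to DMSO baseline.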

[2] = ATG_TGFb_CIS: Attagene CIS-FACTORIAL HepG2 Assay for human Transforming Growth Factor (TGF) (AID 2282967; active means hit-call score of the fitted dose curve at least 0.9, where 1 is the maximum; inactive means score below 0.9); conditions: HepG2 Attagene CIS TGFb reporter, mRNA transcription; actives raise or lower the signal
Outline: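 Liver HepG2 line, cis-factorial reporter panel, 24 h dosing. Quantitation: RT-PCR products labeled with 6-FAM, cut with HpaI, resolved by capillary electrophoresis; DMSO-referenced bidirectional analysis.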

[3] = ATG_VDRE_CIS: Attagene CIS-FACTORIAL HepG2 Assay for human Vitamin D Receptor Element (VDRE) (AID 2282968; active means hit-call score of the fitted dose curve at least 0.9, where 1 is the maximum; inactive means score below 0.9); conditions: HepG2 VDRE cis-reporter transcription, actives raise or lower the signal
Outline: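 Cell-based multiplexed reporter format in human liver HepG2 cells, 24 h post-dose. Fluorescence from capillary electrophoresis of reporter cDNA gives the signal, with DMSO as negative control and baseline.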

[4] = biological target: X-box-binding protein 1 (Homo sapiens) (UniProt P17861); assay: ATG_Xbp1_CIS: Attagene CIS-FACTORIAL HepG2 Assay for human X-box Binding Protein 1 (XBP1) (AID 2282972; active means hit-call score of the fitted dose curve at least 0.9, where 1 is the maximum; inactive means score below 0.9); conditions: HepG2 XBP1 cis-element reporter, Attagene multiplex; actives raise or lower the signal
X-box-binding protein 1 (Homo sapiens), sequence (P17861 whole entry, looked up, the tested form may be a part): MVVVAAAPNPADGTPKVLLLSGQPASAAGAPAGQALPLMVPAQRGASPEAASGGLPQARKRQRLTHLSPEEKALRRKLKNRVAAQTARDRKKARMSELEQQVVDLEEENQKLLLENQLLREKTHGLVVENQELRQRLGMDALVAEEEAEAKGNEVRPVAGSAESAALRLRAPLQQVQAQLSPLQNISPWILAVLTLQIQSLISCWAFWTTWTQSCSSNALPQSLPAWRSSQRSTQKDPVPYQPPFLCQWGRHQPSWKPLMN
Outline: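 Fluorescence-labelled cDNA fragments from reporter transcripts, separated by capillary electrophoresis, give the signal. Source: HepG2 cells transfected with promoter-driven reporter units, harvested 24 h post-dose. DMSO served as reference for bidirectional curve fitting.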

[5] = ATG_M_19_TRANS: Attagene TRANS-FACTORIAL HepG2 Assay for M19 Transcription Factor (Internal Marker) (AID 2282974); conditions: HepG2 Attagene TRANS-FACTORIAL M19 internal marker reporter
Outline: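 Using RT-PCR and capillary electrophoresis, reporter mRNA from transiently transfected human HepG2 cells was quantified following 24 h exposure; activity was fitted in the positive direction against DMSO.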

[6] = ATG_GAL4_TRANS: Attagene TRANS-FACTORIAL HepG2 Assay for GAL4 (Internal Marker) (AID 2282976); conditions: HepG2 Attagene TRANS GAL4 internal marker reporter
Outline: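 In transfected human HepG2 liver cells dosed 24 h, GAL4 reporter mRNA serves as a baseline marker. Detection by RT-PCR with fluorescent capillary electrophoresis, activity fitted upward relative to DMSO.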

[7] = biological target: Glucocorticoid receptor (Homo sapiens) (UniProt P04150); assay: ATG_GR_TRANS: Attagene TRANS-FACTORIAL HepG2 Assay for human Glucocorticoid Receptor (GR) (AID 2282978); conditions: HepG2 Attagene TRANS GR reporter, mRNA transcription;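 further: activators score as hits since higher reporter transcript over DMSO is fitted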
Glucocorticoid receptor (Homo sapiens), sequence (P04150 whole entry, looked up, the tested form may be a part): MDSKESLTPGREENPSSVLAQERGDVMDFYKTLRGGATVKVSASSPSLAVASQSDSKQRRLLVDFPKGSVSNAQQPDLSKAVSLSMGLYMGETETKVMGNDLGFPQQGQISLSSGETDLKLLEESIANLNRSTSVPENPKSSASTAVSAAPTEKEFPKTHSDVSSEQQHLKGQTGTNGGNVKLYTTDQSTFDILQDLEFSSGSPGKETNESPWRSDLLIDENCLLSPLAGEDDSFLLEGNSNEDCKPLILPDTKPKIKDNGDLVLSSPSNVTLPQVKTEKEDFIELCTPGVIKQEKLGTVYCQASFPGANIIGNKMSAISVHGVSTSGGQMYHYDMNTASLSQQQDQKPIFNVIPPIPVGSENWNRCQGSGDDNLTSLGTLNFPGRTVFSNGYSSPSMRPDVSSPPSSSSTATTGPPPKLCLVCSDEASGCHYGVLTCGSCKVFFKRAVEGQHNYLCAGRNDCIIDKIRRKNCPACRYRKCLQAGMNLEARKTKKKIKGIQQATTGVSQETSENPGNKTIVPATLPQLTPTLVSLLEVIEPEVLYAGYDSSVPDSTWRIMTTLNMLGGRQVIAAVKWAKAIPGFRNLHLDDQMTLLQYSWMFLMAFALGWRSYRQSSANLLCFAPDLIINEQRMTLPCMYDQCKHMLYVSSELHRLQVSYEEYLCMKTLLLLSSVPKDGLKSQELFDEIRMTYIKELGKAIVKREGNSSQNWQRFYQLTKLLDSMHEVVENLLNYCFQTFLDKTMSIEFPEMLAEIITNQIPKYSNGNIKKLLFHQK
Outline: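 Exogenous NR-GAL4 fusion activity was assessed through induced GAL4-UAS reporter transcripts in transfected human HepG2 cells, quantified after 24 h by RT-PCR and fluorescent capillary electrophoresis with DMSO as baseline.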

[8] = biological target: Oxysterols receptor LXR-beta (Homo sapiens) (UniProt P55055); assay: ATG_LXRb_TRANS: Attagene TRANS-FACTORIAL HepG2 Assay for human Liver X Receptor beta (LXRb) (AID 2282981); conditions: HepG2 Attagene TRANS GAL4-LXRb reporter, mRNA
Oxysterols receptor LXR-beta (Homo sapiens), sequence (P55055 whole entry, looked up, the tested form may be a part): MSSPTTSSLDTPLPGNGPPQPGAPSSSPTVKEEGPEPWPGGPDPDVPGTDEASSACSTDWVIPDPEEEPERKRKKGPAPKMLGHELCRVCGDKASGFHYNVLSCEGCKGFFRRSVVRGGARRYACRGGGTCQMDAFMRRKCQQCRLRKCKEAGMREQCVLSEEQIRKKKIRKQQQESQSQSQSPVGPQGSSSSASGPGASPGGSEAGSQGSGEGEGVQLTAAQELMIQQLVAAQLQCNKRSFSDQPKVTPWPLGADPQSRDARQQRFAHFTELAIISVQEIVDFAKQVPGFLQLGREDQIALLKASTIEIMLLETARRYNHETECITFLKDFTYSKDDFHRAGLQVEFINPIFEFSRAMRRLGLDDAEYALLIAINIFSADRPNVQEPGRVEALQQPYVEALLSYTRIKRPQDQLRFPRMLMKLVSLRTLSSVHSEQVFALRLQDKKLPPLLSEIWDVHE
Outline: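 Gain-of-signal mRNA reporter endpoint, DMSO as negative control. Transiently transfected HepG2 cells carrying the NR-Gal4 chimera and GAL4-UAS reporter units were treated 24 h; transcripts quantified by RT-PCR and capillary electrophoresis fluorescence.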

[9] = biological target: Hepatocyte nuclear factor 4-alpha (Homo sapiens) (UniProt P41235); assay: ATG_HNF4a_TRANS: Attagene TRANS-FACTORIAL HepG2 Assay for human Hepatocyte Nuclear Factor 4 alpha (HNF4a) (AID 2282982); conditions: HepG2 HNF4a transactivation reporter, mRNA readout
Hepatocyte nuclear factor 4-alpha (Homo sapiens), sequence (P41235 whole entry, looked up, the tested form may be a part): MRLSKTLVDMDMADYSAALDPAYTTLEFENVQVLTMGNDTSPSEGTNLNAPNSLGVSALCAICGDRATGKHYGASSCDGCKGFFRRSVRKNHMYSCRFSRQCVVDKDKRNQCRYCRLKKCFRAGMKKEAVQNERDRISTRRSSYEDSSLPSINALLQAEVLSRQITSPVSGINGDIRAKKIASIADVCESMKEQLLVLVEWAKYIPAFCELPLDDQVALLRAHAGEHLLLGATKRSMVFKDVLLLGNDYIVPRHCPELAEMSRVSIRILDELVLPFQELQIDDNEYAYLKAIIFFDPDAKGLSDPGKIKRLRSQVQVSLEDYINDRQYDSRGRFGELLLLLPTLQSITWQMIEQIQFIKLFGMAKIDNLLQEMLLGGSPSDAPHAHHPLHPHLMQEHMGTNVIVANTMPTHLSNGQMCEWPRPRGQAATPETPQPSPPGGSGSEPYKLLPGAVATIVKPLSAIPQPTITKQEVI
Outline: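 Gain-of-signal mRNA induction, relative to DMSO vehicle, was read after 24 h compound treatment of HepG2 cells bearing transfected GAL4-UAS reporters. Detection used RT-PCR, 6-FAM primer extension and capillary electrophoresis.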

[10] = ATG_M_32_TRANS: Attagene TRANS-FACTORIAL HepG2 Assay for M32 Transcription Factor (Internal Marker) (AID 2282984); conditions: HepG2 Attagene TRANS M32 internal marker reporter;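 further: transcript level of a background control reporter unit measured by RT-PCR and capillary electrophoresis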
Outline: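 Capillary electrophoresis of 6-FAM-labelled reporter fragments gives the signal; data fitted for gain over DMSO negative control. Source: HepG2 cells bearing transient multiple reporter transcription units, 24 h exposure.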

[11] = biological target: Transcriptional activator Myb (Homo sapiens) (UniProt P10242); assay: ATG_Myb_CIS: Attagene CIS-FACTORIAL HepG2 Assay for human Myeloblastosis (Myb) Proto-Oncogene Transcription Factor (AID 2282986; active means hit-call score of the fitted dose curve at least 0.9, where 1 is the maximum; inactive means score below 0.9); conditions: HepG2 Attagene CIS-FACTORIAL Myb reporter transcription; actives raise or lower the signal
Transcriptional activator Myb (Homo sapiens), sequence (P10242 whole entry, looked up): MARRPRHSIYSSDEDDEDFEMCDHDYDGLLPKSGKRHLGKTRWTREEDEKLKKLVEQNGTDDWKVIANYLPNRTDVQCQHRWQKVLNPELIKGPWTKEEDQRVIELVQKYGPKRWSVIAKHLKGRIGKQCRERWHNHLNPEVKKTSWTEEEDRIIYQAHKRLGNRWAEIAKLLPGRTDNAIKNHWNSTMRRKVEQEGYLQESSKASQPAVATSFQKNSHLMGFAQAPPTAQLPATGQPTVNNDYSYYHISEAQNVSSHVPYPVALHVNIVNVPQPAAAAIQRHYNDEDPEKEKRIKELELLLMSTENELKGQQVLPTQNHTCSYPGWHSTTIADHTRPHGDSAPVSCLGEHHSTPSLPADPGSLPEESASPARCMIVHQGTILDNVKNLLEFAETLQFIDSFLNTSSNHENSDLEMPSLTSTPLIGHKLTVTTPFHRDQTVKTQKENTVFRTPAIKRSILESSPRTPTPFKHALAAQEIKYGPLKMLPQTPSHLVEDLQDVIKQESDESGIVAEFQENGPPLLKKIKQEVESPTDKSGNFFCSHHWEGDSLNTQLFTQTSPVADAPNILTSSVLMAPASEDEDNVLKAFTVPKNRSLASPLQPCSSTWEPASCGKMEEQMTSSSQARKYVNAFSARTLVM
Outline: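 In this HepG2 transient-transfection format, cis-regulated reporter mRNA is quantified 24 h post-dosing by RT-PCR with capillary electrophoresis, fitted bidirectionally to DMSO baseline.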

Measured: outcome

CCCCCCC(C)O (stereo unspecified)
inactive: [1] | [2] | [3] | [4] | [5] | [6] | [7] | [8] | [9] | [10] | [11]
